Assay outcomes from PubChem.
697 NFkB inh – lowers PMA/ionomycin-induced NF-kB signal in 697 B cells; 0.33% of 330,000 active; inhibition, % at 4 µM; AID 435022; 697 B-cell NF-kB luciferase reporter, 16 h; in the data active = inhibition above about 35%
Jurkat NFkB inh – inhibitors of the PMA/ionomycin-induced NF-kB reporter in Jurkat cells; 0.53% of 330,000 active; inhibition, % at 4 µM; PMA/ionomycin-induced NF-kB luciferase reporter, luminescence; in the data active = inhibition above about 50%
Beta cell apopt – beta cell apoptosis inhibition; INS-1E cytokine-induced death, ATP luminescence, 48 h; percent of positive-control rescue, neutral wells zero; protection from apoptosis, % (concentration not given with the values); 0.8% of 300,000 active; AID 435005;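 active = Every replicate reaches about 75%, or at least half do and their mean reaches it too, limit read from the data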;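 also: 0% = cytokine-treated negative control wells and 100% = positive control rescue; higher means more ATP so stronger rescue from cytokine killing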
Gli-Sufu block – blocks Gli-Sufu signaling in a luciferase reporter; Sufu-KO-LIGHT fibroblasts, Gli luciferase reporter luminescence; inhibition, % at 5 µM; 0.74% of 340,000 active; AID 588413;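 active = inhibition above about 55%, limit read from the data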;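 also: 0% = DMSO-treated cells and 100% = wells with medium but no cells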
Jurkat NFkB conf – lowers PMA/ionomycin-induced NF-kB signal in Jurkat cells | shares compounds with Jurkat NFkB inh | Jurkat NF-kB luciferase, 16 h | inhibition, % at 4 µM | 27% of 2,700 active;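 active = inhibition reaching about 45% at 4 µM in either replicate, limit read from the data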;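 also: plate controls were PMA/ionomycin stimulated DMSO wells for no effect and unstimulated DMSO wells for full effect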
* = called active by the depositor. Most compounds without a hit are left out; they make up all but 1.8% or so of the library.

What do the screens show for `NC(=O)CC(NC(=O)c1ccc(Br)cc1)c1ccc(N2CCN(c3ccccc3)CC2)c([N+](=O)[O-])c1` (configuration not stated)?
697 NFkB inh: -17.8; Jurkat NFkB inh: -29.8; Gli-Sufu block: 10.4

How did COc1ccc(N/C=C/C(=O)c2ccc(C)cc2)c([N+](=O)[O-])c1 do in these assays?
697 NFkB inh: -190.9; Jurkat NFkB inh: -179.3; Beta cell apopt: 5.9; Gli-Sufu block: -82.6; Jurkat NFkB conf: -84.3

How did CCOc1ccccc1-c1cc(C(=O)N/N=C/c2cccnc2)c2ccccc2n1 do in these assays?
697 NFkB inh: 22.2; Jurkat NFkB inh: -4.8; Gli-Sufu block: 3.9

How did CCN(C(=O)CSc1nnc(C)n1Cc1ccccc1)C1CCS(=O)(=O)C1 (configuration not stated) do in these assays?
697 NFkB inh: -1.3; Jurkat NFkB inh: 2.2; Beta cell apopt: 0.8; Gli-Sufu block: -23.0

Results for C=CCCC(=O)Nc1nc(C)c(-c2csc(Nc3ccc(Cl)cc3Cl)n2)s1 ?
697 NFkB inh: -11.6; Jurkat NFkB inh: 2.4; Beta cell apopt: -4.1; Gli-Sufu block: -0.8

How did CSc1nc2c(c(=O)[nH]c(=O)n2C)n1Cc1ccc(Cl)cc1 do in these assays?
697 NFkB inh: -14.7; Jurkat NFkB inh: -3.9; Beta cell apopt: 5.7; Gli-Sufu block: 12.9

What do the screens show for `O=C1CC(c2ccc3c(c2)OCO3)c2cc3c(cc2N1)OCO3` (configuration not stated)?
697 NFkB inh: 3.3; Jurkat NFkB inh: 16.0; Beta cell apopt: -10.5; Gli-Sufu block: -1.9

What do the screens show for `COc1ccc(CCNc2nnc(Sc3nnnn3-c3ccccc3)s2)cc1OC`?
697 NFkB inh: -129.7; Jurkat NFkB inh: 77.2*; Beta cell apopt: 15.5; Gli-Sufu block: 35.7; Jurkat NFkB conf: 55.1*

How did O=C1c2cccnc2C(=O)N1CO do in these assays?
697 NFkB inh: 14.1; Jurkat NFkB inh: 11.5; Beta cell apopt: -2.5; Gli-Sufu block: 4.2

How did COc1ccccc1NC(=S)N(Cc1ccco1)Cc1cc2cccc(C)c2[nH]c1=O do in these assays?
697 NFkB inh: 2.2; Jurkat NFkB inh: 1.4; Beta cell apopt: -6.1; Gli-Sufu block: 14.1

How did O=Cc1ccc(OCc2cccc(C(F)(F)F)c2)cc1O do in these assays?
697 NFkB inh: 10.7; Jurkat NFkB inh: -3.1; Beta cell apopt: 0.4; Gli-Sufu block: -25.3

Results for COc1cc(/C=C/C(=O)c2ccc([N+](=O)[O-])o2)ccc1O ?
697 NFkB inh: -44.4; Jurkat NFkB inh: 70.8*; Beta cell apopt: 114.7*; Gli-Sufu block: -2.6; Jurkat NFkB conf: 47.5*

What do the screens show for `Cc1ccc(C(=O)O/N=C(\N)Cc2ccc([N+](=O)[O-])cc2)c(Cl)c1`?
697 NFkB inh: -29.0; Jurkat NFkB inh: 19.2; Beta cell apopt: -3.9; Gli-Sufu block: -3.1

How did COc1ccccc1NC(=O)N1CCN(c2ccc3nncn3n2)CC1 do in these assays?
697 NFkB inh: 16.8; Jurkat NFkB inh: 3.7; Beta cell apopt: -3.8; Gli-Sufu block: -16.4

What do the screens show for `CCOC(=O)N1CCN(C(=O)c2ccc(NS(=O)(=O)c3ccc4[nH]c(=O)[nH]c4c3)cc2)CC1`?
697 NFkB inh: 4.9; Jurkat NFkB inh: 5.0; Beta cell apopt: -3.2; Gli-Sufu block: -11.3

What do the screens show for `O=C(N/N=C/c1c[nH]c2ccccc12)C1COc2ccccc2O1` (configuration not stated)?
697 NFkB inh: -1.1; Jurkat NFkB inh: 53.1*; Beta cell apopt: 0.5; Gli-Sufu block: -3.9; Jurkat NFkB conf: 1.4

Results for O=c1c2[nH]c3ccc(F)cc3c2nc2n1CCS2 ?
697 NFkB inh: 8.7; Jurkat NFkB inh: -12.6; Beta cell apopt: 0.7; Gli-Sufu block: 5.0

Results for COc1cccc(-n2cnnc2SCC(=O)NC2CC2)c1 ?
697 NFkB inh: -9.4; Jurkat NFkB inh: -14.5; Beta cell apopt: -3.5; Gli-Sufu block: -1.4

Results for O=C(c1cccc(N2CCCC2=O)c1)N1CCN(c2cccc(Cl)c2)CC1 ?
697 NFkB inh: -64.6; Jurkat NFkB inh: 53.1*; Beta cell apopt: 16.3; Gli-Sufu block: 6.7; Jurkat NFkB conf: 19.9

Results for COc1ccc(C2c3[nH]c4ccccc4c3CCN2C(=O)c2ccc(=O)n(C)n2)c(F)c1 (configuration not stated) ?
697 NFkB inh: -29.5; Jurkat NFkB inh: -35.3; Beta cell apopt: 11.2; Gli-Sufu block: 24.8

How did COC(=O)c1[nH]c2ccc(C)cc2c1NC(=O)CCN1CCN(C2CCCCC2)CC1 do in these assays?
697 NFkB inh: -34.8; Jurkat NFkB inh: -4.9

Results for O=C(/C=C/c1ccccc1)NCCSCc1ccccc1 ?
697 NFkB inh: 0.2; Jurkat NFkB inh: 5.9; Gli-Sufu block: -4.2

Results for O=C(c1cc([N+](=O)[O-])ccc1N1CCOCC1)N1CCN(c2ccccc2)CC1 ?
697 NFkB inh: -53.6; Jurkat NFkB inh: 73.7*; Beta cell apopt: 53.1; Jurkat NFkB conf: 33.1

Results for CCCC(=O)NC(c1ccc(N(C)C)cc1)c1ccc2cccnc2c1O (configuration not stated) ?
697 NFkB inh: -21.0; Jurkat NFkB inh: 54.8*; Beta cell apopt: 96.2*; Gli-Sufu block: 86.1*; Jurkat NFkB conf: 74.3*

How did CC(NC(=O)c1ccccc1)C(=O)N/N=C/c1ccccc1 (configuration not stated) do in these assays?
697 NFkB inh: 6.4; Jurkat NFkB inh: 11.4; Beta cell apopt: -5.5; Gli-Sufu block: 15.9

What do the screens show for `COc1cc(-c2cn[nH]c2N)cc(OC)c1OC`?
697 NFkB inh: -1.7; Jurkat NFkB inh: 7.7; Beta cell apopt: 0.4; Gli-Sufu block: 2.9

How did CC1(C)N=C(N)N=C(N)N1c1ccc(Oc2ccc(Cl)cc2)c(Cl)c1 do in these assays?
697 NFkB inh: 28.6; Jurkat NFkB inh: 82.4*; Beta cell apopt: 2.2; Gli-Sufu block: 64.9*; Jurkat NFkB conf: 66.2*

How did C#CCOCCOCCOCCNc1nc(N2CCN(C(=O)CCCCCCCCCCNC(=O)[C@@H](CCSC)n3cc(CCO)nn3)CC2)nc(N2CCN(C(=O)CCCCCCCCCCNC(=O)[C@H](CCCN=C(N)N)n3cc(C[C@@H](C)CC)nn3)CC2)n1 do in these assays?
697 NFkB inh: 9.6; Jurkat NFkB inh: 7.5; Beta cell apopt: 43.4; Gli-Sufu block: 0.1

Results for CCN1C(=O)CC2CCCC1C2 (configuration not stated) ?
Gli-Sufu block: -0.7

How did Cc1ccc(-c2nc(-c3ccncc3)no2)cc1 do in these assays?
Beta cell apopt: -2.7; Gli-Sufu block: -61.0

What do the screens show for `O=C1CC(c2ccc3c(c2)OCCO3)Oc2ccccc21` (configuration not stated)?
697 NFkB inh: -78.3; Jurkat NFkB inh: -82.9; Beta cell apopt: -6.1; Gli-Sufu block: -48.6

What do the screens show for `CC(=O)c1sc2c(c1OC(=O)c1ccc(Cl)cc1Cl)c(=O)n(-c1ccccc1)c(=S)n2-c1ccccc1`?
697 NFkB inh: -15.0; Jurkat NFkB inh: 68.8*; Beta cell apopt: -0.9; Gli-Sufu block: 10.8; Jurkat NFkB conf: 86.9*

How did Cc1ccc(-c2nc3sc4c(c3c(=O)n2N)CC(C)(C)OC4)cc1 do in these assays?
697 NFkB inh: -38.4; Jurkat NFkB inh: -28.0; Beta cell apopt: 2.3; Gli-Sufu block: -16.7

How did CNC(=O)c1cc(S(=O)(=O)N2CC(C)OC(C)C2)ccc1N1CCOCC1 (configuration not stated) do in these assays?
697 NFkB inh: -43.2; Jurkat NFkB inh: -16.2; Gli-Sufu block: -3.8

How did COc1ccc(NC(=O)COc2ccc(C)c(C)c2)cc1S(=O)(=O)N1CCCCC1 do in these assays?
697 NFkB inh: -16.1; Jurkat NFkB inh: -6.6; Beta cell apopt: 2.1; Gli-Sufu block: 6.5
